In the library only some 2.6% were active in any assay of this set; here they are far more common.
TCR CD3 inh: blocks the human TCR-CD3 interaction | TAMRA-labeled TCR probe fluorescence, biochemical | AID 651800 | inhibition, % at 9.4 µM | 0.37% of 360,000 active; in the data active means inhibition above about 19%;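 further: recombinant mutant TCR 2C K166C tagged with TAMRA read by polarization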
Fam108B counter: blocks mouse Fam108B hydrolase in RBBP9 counter-screen; recombinant Fam108B, FP-Rh probe fluorescence polarization; inhibition, % at 9.51 µM; 0.33% of 300,000 active;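 active means inhibition above the screen mean inhibition plus 3 SD, computed separately per campaign, cut at about 18% in these data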;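 further: inhibitors lower polarization as less probe binds the enzyme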
PME-1 inh: PME-1 (human) inhibition; 0.53% of 320,000 active; recombinant PME-1, FP-Rh probe fluorescence polarization; Q9Y570; inhibition, % at 5.9 µM;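 active means inhibition above the campaign mean of all compounds plus 3 SD, cut at about 26% in these data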;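 further: competitive labeling of PME-1 active site by serine hydrolase directed probe; inhibitors block probe labeling so polarization falls and inhibition rises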
Target sequence (Q9Y570 whole entry, looked up): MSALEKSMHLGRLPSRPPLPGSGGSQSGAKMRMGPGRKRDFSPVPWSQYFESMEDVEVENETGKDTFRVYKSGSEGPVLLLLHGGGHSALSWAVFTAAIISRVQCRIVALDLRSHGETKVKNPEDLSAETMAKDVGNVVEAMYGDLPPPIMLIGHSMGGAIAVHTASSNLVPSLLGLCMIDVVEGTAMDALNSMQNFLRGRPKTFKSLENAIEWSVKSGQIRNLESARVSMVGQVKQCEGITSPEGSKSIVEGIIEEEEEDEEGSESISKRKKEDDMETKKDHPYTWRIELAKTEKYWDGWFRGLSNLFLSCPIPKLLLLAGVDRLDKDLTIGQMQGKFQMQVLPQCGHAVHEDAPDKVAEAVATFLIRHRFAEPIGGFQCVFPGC
SIAE inh: inhibitors of human sialic acid acetylesterase SIAE; Q9HAT2; SIAE FP-Rh probe binding, fluorescence polarization; inhibition, % at 9.66 µM; 0.69% of 370,000 active; AID 1053197;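 active means inhibition above a cutoff: mean of compounds within the control limits plus 3 SD of those, cut at about 17% in these data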
PAD4 FP inh: inhibitors of human PAD4. Q9UM07. recombinant PAD4, RCA probe fluorescence polarization. 0.41% of 330,000 active. inhibition, % at 6.36 µM;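 active means percent inhibition above a cutoff equal to the mean of all tested compounds plus 3 SD, cut at about 15% in these data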
PRMT1 inh: PRMT1 (human) inhibition, primary screen; Q99873; recombinant PRMT1, activity-based probe fluorescence polarization; inhibition, % at 2.79 µM; 1.3% of 370,000 active;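 active means inhibition above about 21% made by adding two undisclosed values, limit read from the data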
Hits are given with their value.

How did O=C(O)/C(CC(=O)c1ccc(Cl)cc1)=N/Nc1ccc([N+](=O)[O-])cc1[N+](=O)[O-] do in these assays?
TCR CD3 inh: inactive; Fam108B counter: inactive; PME-1 inh: 27; SIAE inh: inactive; PAD4 FP inh: inactive; PRMT1 inh: inactive

Results for Cc1ccc(S(=O)(=O)Nc2ccc3c(c2)n(C)c(=O)n3C)c(C)c1 ?
TCR CD3 inh: inactive; Fam108B counter: inactive; PME-1 inh: inactive; SIAE inh: inactive; PAD4 FP inh: inactive; PRMT1 inh: inactive

Results for COc1ccc(OC)c(NC(=O)CSc2ncnc3sc(C)cc23)c1 ?
TCR CD3 inh: inactive; SIAE inh: inactive; PRMT1 inh: 23

What do the screens show for `CCN(C(=O)[C@H]1CC(=O)O[C@@H]1c1ccccc1)c1ccccc1`?
SIAE inh: inactive; PRMT1 inh: inactive

How did COc1ccc(/C=N/Nc2cc(C)nc(-n3nc(C)cc3C)n2)cc1 do in these assays?
TCR CD3 inh: inactive; Fam108B counter: inactive; PME-1 inh: 33; SIAE inh: inactive; PAD4 FP inh: inactive; PRMT1 inh: inactive

How did COc1cc2c3c(c1)/C(=C1/SC(NC(C)=O)=NC1=O)C(=O)N3C(C)(C)C=C2C do in these assays?
TCR CD3 inh: inactive; Fam108B counter: inactive; PME-1 inh: inactive; SIAE inh: 25; PAD4 FP inh: inactive; PRMT1 inh: inactive

Results for C[C@@H]1/C=C/CC(=O)N[C@H](c2ccccc2)[C@H](C)/C=C/CC(=O)N[C@@H]1c1ccccc1 ?
SIAE inh: inactive; PRMT1 inh: inactive

How did CCOc1ccccc1NC(=O)Cn1nc(-c2ccco2)ccc1=O do in these assays?
TCR CD3 inh: inactive; Fam108B counter: inactive; PME-1 inh: inactive; SIAE inh: inactive; PAD4 FP inh: inactive; PRMT1 inh: inactive

What do the screens show for `CCCNC(=O)c1nnsc1S(=O)(=O)c1ccc(Cl)cc1`?
TCR CD3 inh: inactive; SIAE inh: inactive; PRMT1 inh: 78

How did c1ccc(CSc2nnc(-c3cccnc3)o2)cc1 do in these assays?
TCR CD3 inh: inactive; Fam108B counter: inactive; PME-1 inh: inactive; SIAE inh: inactive; PAD4 FP inh: inactive; PRMT1 inh: inactive

Results for O=C(N/N=C/c1c[nH]c2ccccc12)c1cc(-c2ccc3ccccc3c2)n[nH]1 ?
TCR CD3 inh: inactive; Fam108B counter: inactive; PME-1 inh: 29; SIAE inh: inactive; PAD4 FP inh: inactive; PRMT1 inh: inactive

What do the screens show for `Cc1ccc(Cc2c(-c3ccco3)nc3ccc(C)cn23)cc1`?
TCR CD3 inh: inactive; SIAE inh: inactive; PRMT1 inh: 21

How did Cc1nn(C(C)C(=O)NC2C(=O)N3C(C(=O)O)=C(CSc4nnnn4C)CSC23)cc1Cl (stereo not given) do in these assays?
TCR CD3 inh: inactive; Fam108B counter: inactive; PME-1 inh: inactive; SIAE inh: inactive; PAD4 FP inh: inactive; PRMT1 inh: 24

What do the screens show for `O=C(CSc1nc(O)c(Cc2ccccc2)c(=O)[nH]1)N1CCOCC1`?
TCR CD3 inh: inactive; Fam108B counter: inactive; PME-1 inh: inactive; SIAE inh: inactive; PAD4 FP inh: inactive; PRMT1 inh: inactive

How did O=C(CSc1nnc(-c2ccccn2)n1-c1ccccc1)Nc1ccccc1-c1ccccc1 do in these assays?
SIAE inh: inactive; PRMT1 inh: inactive

What do the screens show for `Cc1ccccc1Cn1cc(CN2[C@H](C)COc3cc(Br)ccc3S2(=O)=O)nn1`?
SIAE inh: inactive; PRMT1 inh: inactive

How did CN(C(=S)Nc1ccc(SC(F)F)cc1)c1ccc(O)cc1 do in these assays?
TCR CD3 inh: inactive; Fam108B counter: inactive; PME-1 inh: inactive; SIAE inh: inactive; PAD4 FP inh: inactive; PRMT1 inh: 30

Results for CCOC(=O)c1c(C)[nH]c(C=Nc2ccc(OC)cc2)c1O ?
TCR CD3 inh: inactive; Fam108B counter: inactive; PME-1 inh: inactive; SIAE inh: inactive; PAD4 FP inh: inactive; PRMT1 inh: 22

Results for CCC(C)c1ccc(S(=O)(=O)N2CCN(C(=O)COc3ccc4c(C)cc(=O)oc4c3)CC2)cc1 (stereo not given) ?
TCR CD3 inh: inactive; Fam108B counter: inactive; PME-1 inh: 38; SIAE inh: inactive; PAD4 FP inh: inactive; PRMT1 inh: inactive

How did CC(=O)O/N=C1\C(=O)N(Cc2ccc(C)cc2)c2ccccc21 do in these assays?
TCR CD3 inh: inactive; SIAE inh: inactive; PRMT1 inh: inactive

What do the screens show for `Cc1ccc2c(c1)sc[n+]2Cc1ccccc1`?
TCR CD3 inh: inactive; Fam108B counter: inactive; PME-1 inh: inactive; SIAE inh: inactive; PAD4 FP inh: 22; PRMT1 inh: 64

What do the screens show for `COC(=O)[C@]12C[C@H](CC(=O)N3CCCC3)C(=O)N(Cc3ccccc3)C1=C[C@H](COCc1ccccc1)O[C@@H]2C`?
SIAE inh: inactive; PRMT1 inh: inactive

Results for O=C(N/N=C/c1c[nH]c2ccccc12)c1cc(-c2cccc3ccccc23)n[nH]1 ?
TCR CD3 inh: inactive; Fam108B counter: inactive; PME-1 inh: 28; SIAE inh: inactive; PAD4 FP inh: inactive; PRMT1 inh: inactive

How did CCC(=O)NC(=S)NNC(=O)c1ccc([N+](=O)[O-])cc1 do in these assays?
TCR CD3 inh: inactive; Fam108B counter: inactive; PME-1 inh: inactive; SIAE inh: inactive; PAD4 FP inh: inactive; PRMT1 inh: inactive

What do the screens show for `CC(C)Cc1nc2oc3c(=O)[nH]cnc3c2c2c1CCCC2`?
TCR CD3 inh: inactive; Fam108B counter: inactive; PME-1 inh: inactive; SIAE inh: inactive; PAD4 FP inh: inactive; PRMT1 inh: inactive

How did COc1cc(NC(=O)c2ccccc2)c(C)cc1NC(=O)CSc1nnc(-c2ccco2)n1Cc1ccco1 do in these assays?
SIAE inh: inactive; PRMT1 inh: inactive

What do the screens show for `O=C(Nc1ccc(S(=O)(=O)NC2=NCCCCC2)cc1)c1ccc([N+](=O)[O-])s1`?
TCR CD3 inh: inactive; Fam108B counter: inactive; PME-1 inh: inactive; SIAE inh: inactive; PAD4 FP inh: inactive; PRMT1 inh: inactive

How did CN1[C@H](Cc2ccccc2)COc2cc(N3CCCC3)ccc2S1(=O)=O do in these assays?
SIAE inh: inactive; PRMT1 inh: inactive

How did CCCNc1cc(=S)nc(N)[nH]1 do in these assays?
TCR CD3 inh: inactive; Fam108B counter: inactive; PME-1 inh: inactive; SIAE inh: inactive; PAD4 FP inh: inactive; PRMT1 inh: 22

Results for Cc1c(C(=O)N/N=C/c2ccc(O)c(Br)c2)sc(N)c1C#N ?
TCR CD3 inh: inactive; Fam108B counter: inactive; PME-1 inh: 29; SIAE inh: inactive; PAD4 FP inh: inactive; PRMT1 inh: inactive

Results for COc1ccc(NC(=O)NNC(=O)CCc2ccc(O)c(O)c2)cc1OC ?
TCR CD3 inh: inactive; Fam108B counter: inactive; PME-1 inh: inactive; SIAE inh: inactive; PAD4 FP inh: inactive; PRMT1 inh: 23

What do the screens show for `COC(=O)CCC(=O)OC1(C)C(=O)C2=CN(CCCCO)C(c3ccc(OC)cc3)=CC2=C(Br)C1=O` (stereo not given)?
Fam108B counter: inactive; PME-1 inh: inactive; PAD4 FP inh: 28

Results for CC(C)CC(C(=O)Nc1oc(-c2ccco2)c(-c2ccco2)c1C#N)N1C(=O)c2ccccc2C1=O (stereo not given) ?
TCR CD3 inh: inactive; Fam108B counter: inactive; PME-1 inh: inactive; SIAE inh: inactive; PAD4 FP inh: inactive; PRMT1 inh: 25

How did CN[C@H]1C[C@H]2c3cc(-c4ccccc4C)ccc3CCN2C[C@H]1[C@H](C)O do in these assays?
SIAE inh: inactive; PRMT1 inh: inactive

How did O=C(CNC(=O)c1ccccc1)NCCc1ccc(O)c(O)c1 do in these assays?
TCR CD3 inh: inactive; Fam108B counter: inactive; PME-1 inh: inactive; SIAE inh: inactive; PAD4 FP inh: inactive; PRMT1 inh: 25
